Results on 7 compounds are retold here after PubChem BioAssay (Tox21).

Where “and” joins values, the source holds several entries; their conditions need not be identical. Equal values may be shown once. Inconclusive results are not listed. Calls of active or inactive are those of the source. Unless noted, calls come from the whole dose curve.

Experiment [1] in a line: Nuclear factor erythroid 2-related factor 2/antioxidant responsive element (Nrf2/ARE) small molecule agonists: qHTS cell viability counter screen in human keratinocytes (AID 1919968; active = well fitted curve in the direction sought with a large enough effect in the repeat runs; an effect the other way counts as inactive or inconclusive; note: nearly all actives have a fitted effect of over 55% in size). The essentials:
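Stably transfected HaCaT (KeratinoSens), 1,500/well. Test agents in DMSO were applied for 23 h, 37 C/5% CO2. CellTiter-Fluor was incubated 1 h before the fluorescence read.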
In general terms: Quantitative high-throughput screening tests each substance at several concentrations.

Experiment [2] is described as follows: Nuclear factor erythroid 2-related factor 2/antioxidant responsive element (Nrf2/ARE) small molecule agonists: luciferase reporter gene qHTS assay in human keratinocytes (AID 1919969). Note: nearly all actives have a fitted effect of over 35% in size.
Experiment [3] addresses Gonadotropin-releasing hormone receptor (Homo sapiens) (UniProt P30968). Put plainly: Human gonadotropin-releasing hormone receptor (GnRHR) small molecule agonists, calcium flux assay in GnRHR-HEK293 cells (AID 1920063). Note: nearly all actives have a fitted effect of over 35% in size. The essentials: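 Stable human GnRHR HEK293 line. 18 h plating, then calcium dye for 1 h at 37 C. Agonist-mode compound addition from DMSO stocks; fluorescence monitored 3 min.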
(A change in cytosolic calcium serves as a functional read-out for many receptors and channels.)

For experiment [4], the target named is KiSS-1 receptor (Homo sapiens) (UniProt Q969F8). In words: Human kisspeptin (KISS1R) small molecule agonists, calcium flux assay in KISS1R-HEK293 cells (AID 1920064; active = well fitted curve in the direction sought with a large enough effect in the repeat runs; an effect the other way counts as inactive or inconclusive). The essentials:
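After overnight (18 h) culture at 37 C/5% CO2, human KISS1R-HEK293 cells received calcium dye for 1 h, then test compound; emission at 540 nm (excitation 480 nm) was tracked for 3 min.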

Experiment [5] can be described thus: G protein-coupled receptor (GPCR) small molecule agonists, calcium flux assay: HEK293 wild type cell line counter screen (AID 1920065). In outline:
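Following 18 h incubation at 37 C/5% CO2, plates got calcium dye for 1 h; compounds, ATP or DMSO were then pinned in and fluorescence followed kinetically (480/540 nm).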

Experiment [6] can be described thus: p53 small molecule agonists, cell-based qHTS assay with human liver microsomes (AID 1963577).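 Note: p53 response element beta-lactamase reporter cells with liver microsomes plus NADPH.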 The essentials:
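With metabolic activation: human liver microsomes (0.5 mg/mL final) plus NADPH (0.5 mg/mL final) added alongside compounds to p53RE-bla cells; 16 h 37 C exposure; beta-lactamase read by LiveBLAzer fluorescence.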

Experiment [7] is described as follows: p53 small molecule agonists, cell-based qHTS assay with human liver microsomes: qHTS cell viability counter screen (AID 1963579). Note: nearly all actives have a fitted effect of over 45% in size. In outline:
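Metabolic activation used human liver microsomes and NADPH, both 0.5 mg/mL final, over 16 hours at 37 C on p53RE-bla cells (4,000/well). Cytotoxicity measured by CellTiter-Glo luminescence, 30 min at room temperature.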

Experiment [8] is described as follows: p53 small molecule agonists, cell-based qHTS assay with rat liver microsomes: qHTS cell viability counter screen (AID 1963580). Note: nearly all actives have a fitted effect of over 45% in size. In outline: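 After the beta-lactamase ratio was read, CellTiter-Glo was added to the same wells and luminescence measured at 30 min; cells had been treated 16 h at 37 C with compounds, rat liver microsomes and NADPH (0.5 mg/mL final each).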

Experiment [9] in a line: p53 small molecule agonists, cell-based qHTS assay: qHTS cell viability counter screen (AID 1963581). Note: nearly all actives have a fitted effect of over 45% in size. In outline:
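qHTS counter screen: 16 h compound exposure at 37 C of p53RE-bla HCT-116 cells (4,000 per well, seeded 5 h prior), cell viability by ATP luminescence.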

Experiment [10] can be described thus: p53 small molecule agonists, cell-based qHTS assay (AID 1963582; active = well fitted activation curve with a large enough effect in the signal ratio in the repeat runs, not every such curve was filed as active; the % refers to the signal ratio; note: potency is the fitted concentration of half-maximal effect). The essentials: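 Measured: fluorescence from cleaved LiveBLAzer substrate. System: p53RE-bla cells, 16 h compound treatment at 37 C, 2 h substrate step at room temperature.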
A short description of experiment [11]: cAMP Responsive Elements (CRE) small molecule agonists, cell-based qHTS assay (AID 1963590). The essentials:
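Test agents in DMSO were incubated 3 h at 37 C/5% CO2 with CRE-bla HEK 293T cells seeded 18 h earlier; LiveBLAzer B/G FRET substrate was added and read after 2 h at room temperature.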

Experiment [12] in a line: cAMP Responsive Elements (CRE) small molecule antagonists, cell-based qHTS assay (AID 1963591; active = well fitted inhibition curve with a large enough effect in the signal ratio in the repeat runs, not every such curve was filed as active; the % refers to the signal ratio). In outline: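 Reporter line CRE-bla HEK 293T in dialyzed-FBS DMEM; cells preincubated 18 h, treated 3 h with compound plus NKH477 (0.25 uM final); LiveBLAzer FRET, 2 h RT.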
Experiment [13] has as its target Beta-2 adrenergic receptor (Homo sapiens) (UniProt P07550). In words: Adrenergic beta2 receptor (ADRB2) small molecule agonists, cell-based qHTS assay (AID 1963593).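 Note: CHO cells stably overexpressing human ADRB2.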 In outline: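 CHO cells stably over-expressing ADRB2 were plated overnight at 37C, then dosed with compounds plus a stimulation mix containing 100uM IBMX and 25uM Ro-20-1724 for 0.5hr at room temperature. cAMP was measured by HTRF competition, 1hr.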

For experiment [14], the target named is D(2) dopamine receptor (Homo sapiens) (UniProt P14416). In words: Dopamine D2 receptor (DRD2) small molecule agonists, cell-based qHTS assay (AID 1963594). Note: nearly all actives have a fitted effect of over 35% in size. In outline: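 HEK293 cells stably expressing human DRD2, pre-treated with PDE inhibitor Ro20-1724 (0.1 mM final) and compound 10 min at room temperature, then stimulated with NKH477 (200nM […]) for 30 min. cAMP read by HTRF (665/620 nm).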
Sequence of D(2) dopamine receptor (Homo sapiens) (P14416 whole entry, looked up): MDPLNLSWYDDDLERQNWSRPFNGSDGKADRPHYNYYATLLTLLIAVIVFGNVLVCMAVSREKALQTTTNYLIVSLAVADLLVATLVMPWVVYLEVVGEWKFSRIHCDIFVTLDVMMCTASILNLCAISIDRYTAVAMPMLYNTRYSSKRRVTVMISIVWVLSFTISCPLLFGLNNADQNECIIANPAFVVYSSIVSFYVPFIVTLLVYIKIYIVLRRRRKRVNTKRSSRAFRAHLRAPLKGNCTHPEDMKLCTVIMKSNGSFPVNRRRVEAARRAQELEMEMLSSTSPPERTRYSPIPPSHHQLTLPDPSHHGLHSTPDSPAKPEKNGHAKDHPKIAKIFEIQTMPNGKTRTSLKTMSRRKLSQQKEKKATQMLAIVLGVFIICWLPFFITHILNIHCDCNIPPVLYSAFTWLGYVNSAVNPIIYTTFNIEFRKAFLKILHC

Experiment [15] has the same target. In words: Dopamine D2 receptor (DRD2) small molecule antagonists, cell-based qHTS assay (AID 1963595; active = well fitted inhibition curve with a large enough effect in the signal ratio in the repeat runs, with a control signal flat; the % refers to the signal ratio). In outline:
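DRD2-HEK293; 0.1 mM Ro20-1724; cpd 10 min RT; NKH477 200 nM + quinpirole 12 nM, 30 min RT; HTRF cAMP (cAMP-d2/anti-cAMP cryptate), 665/620 nm ratio after 1 h.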

The target of experiment [16] is Beta-2 adrenergic receptor (Homo sapiens) (UniProt P07550). In words: Adrenergic beta2 receptor (ADRB2) small molecule antagonists, cell-based qHTS assay (AID 1963592). Note: series mostly up to about 92 µM; nearly all actives have a fitted effect of over 50% in size. The essentials:
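Assay format: CHO-ADRB2 cells, 18-20hr seeding at 37C/5% CO2, then compound plus 1nM isoproterenol agonist mix for 0.5hr RT. Homogeneous time-resolved fluorescence cAMP detection after 1hr, expressed as 665/615 nm ratio.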

The target in experiment [17] is 5-hydroxytryptamine receptor 2A (Homo sapiens) (UniProt P28223). Put plainly: 5-hydroxytryptamine receptor 2A (HTR2A) small molecule antagonists, cell-based qHTS assay (AID 1963586). Note: nearly all actives have a fitted effect of over 45% in size. The essentials:
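CHO cells stably expressing human HTR2A were plated for 18 h at 37 C, then loaded with calcium dye for 1 h. Compounds were preincubated 5 min at room temperature before DOI (4 nM solution) was added. Kinetic fluorescence was read for 3 min.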

The target is the same in experiment [18]. In words: 5-hydroxytryptamine receptor 2A (HTR2A) small molecule agonists, cell-based qHTS assay (AID 1963587). Note: nearly all actives have a fitted effect of over 30% in size. In outline:
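CHO cells stably expressing human HTR2A, plated 18 h, loaded with calcium dye 1 h at 37 C. Agonist mode: compounds added and intracellular calcium fluorescence recorded kinetically for 2 min at 1 sec intervals.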

The target in experiment [19] is Muscarinic acetylcholine receptor M1 (Homo sapiens) (UniProt P11229). In words: Cholinergic receptor muscarinic 1 (CHRM1) small molecule antagonists, cell-based qHTS assay (AID 1963588). Note: nearly all actives have a fitted effect of over 40% in size. The essentials: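 Compounds were tested at 15 concentrations in three independent runs. Dye-loaded CHRM1-CHO cells were exposed 5 min at room temperature before stimulation by acetylcholine added at 50nM. Intracellular calcium was read kinetically on FDSS for 3 min.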
Sequence of Muscarinic acetylcholine receptor M1 (Homo sapiens) (P11229 whole entry, looked up): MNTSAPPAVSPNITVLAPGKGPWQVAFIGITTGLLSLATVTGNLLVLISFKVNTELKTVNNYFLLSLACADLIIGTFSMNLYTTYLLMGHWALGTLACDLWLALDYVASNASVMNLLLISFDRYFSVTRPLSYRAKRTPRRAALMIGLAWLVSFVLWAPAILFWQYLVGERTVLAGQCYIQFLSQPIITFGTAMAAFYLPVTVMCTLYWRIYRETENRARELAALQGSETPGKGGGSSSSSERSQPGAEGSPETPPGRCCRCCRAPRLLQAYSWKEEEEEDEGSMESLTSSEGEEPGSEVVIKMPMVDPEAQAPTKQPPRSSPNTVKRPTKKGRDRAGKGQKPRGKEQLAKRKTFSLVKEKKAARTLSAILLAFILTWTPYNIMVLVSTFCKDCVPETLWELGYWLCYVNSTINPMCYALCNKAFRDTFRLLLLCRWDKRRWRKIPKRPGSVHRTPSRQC

The target is the same in experiment [20]. Put plainly: Cholinergic receptor muscarinic 1 (CHRM1) small molecule agonists, cell-based qHTS assay (AID 1963589). Note: nearly all actives have a fitted effect of over 35% in size. The essentials: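 Kinetic fluorescence (1 s intervals) of calcium-sensitive dye in human M1 CHO cells after compound addition; cells pre-incubated 18 h at 37 C/5% CO2 and dye-loaded 1 h.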

Sequence of Beta-2 adrenergic receptor (Homo sapiens) (P07550 whole entry, looked up): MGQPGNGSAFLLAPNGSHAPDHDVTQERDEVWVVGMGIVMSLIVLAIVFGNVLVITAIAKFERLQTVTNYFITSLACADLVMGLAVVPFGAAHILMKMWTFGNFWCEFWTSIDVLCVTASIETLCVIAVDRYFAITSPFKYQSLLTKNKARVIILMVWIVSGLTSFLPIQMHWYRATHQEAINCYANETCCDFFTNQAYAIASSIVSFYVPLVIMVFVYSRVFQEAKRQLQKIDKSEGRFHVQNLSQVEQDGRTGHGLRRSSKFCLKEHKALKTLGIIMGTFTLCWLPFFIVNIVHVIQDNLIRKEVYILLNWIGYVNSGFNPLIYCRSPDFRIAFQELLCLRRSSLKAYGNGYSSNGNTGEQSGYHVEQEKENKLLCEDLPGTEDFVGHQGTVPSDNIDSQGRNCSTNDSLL
Sequence of KiSS-1 receptor (Homo sapiens) (Q969F8 whole entry, looked up): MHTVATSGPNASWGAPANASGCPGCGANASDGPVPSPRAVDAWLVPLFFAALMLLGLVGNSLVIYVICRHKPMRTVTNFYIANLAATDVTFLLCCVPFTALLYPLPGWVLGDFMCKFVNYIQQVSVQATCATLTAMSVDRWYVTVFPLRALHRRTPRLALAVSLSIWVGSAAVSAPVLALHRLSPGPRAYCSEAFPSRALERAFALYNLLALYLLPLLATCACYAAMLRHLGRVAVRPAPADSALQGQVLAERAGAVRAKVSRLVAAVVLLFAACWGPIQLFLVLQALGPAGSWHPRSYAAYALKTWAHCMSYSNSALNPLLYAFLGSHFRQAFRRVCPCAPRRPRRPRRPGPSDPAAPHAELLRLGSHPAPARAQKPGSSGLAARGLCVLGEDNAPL
Sequence of 5-hydroxytryptamine receptor 2A (Homo sapiens) (P28223 whole entry, looked up): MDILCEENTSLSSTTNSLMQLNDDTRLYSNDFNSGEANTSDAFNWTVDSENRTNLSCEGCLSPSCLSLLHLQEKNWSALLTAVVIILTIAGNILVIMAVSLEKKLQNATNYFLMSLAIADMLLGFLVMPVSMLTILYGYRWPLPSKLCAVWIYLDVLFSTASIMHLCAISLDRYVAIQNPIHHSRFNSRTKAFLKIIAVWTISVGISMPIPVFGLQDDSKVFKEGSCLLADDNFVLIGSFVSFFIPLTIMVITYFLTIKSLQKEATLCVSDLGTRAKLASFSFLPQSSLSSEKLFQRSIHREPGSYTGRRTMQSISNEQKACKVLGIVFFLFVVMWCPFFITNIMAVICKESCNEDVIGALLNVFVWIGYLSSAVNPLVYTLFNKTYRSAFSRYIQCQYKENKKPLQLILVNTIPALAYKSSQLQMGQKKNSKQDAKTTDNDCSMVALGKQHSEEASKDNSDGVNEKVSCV
Sequence of Gonadotropin-releasing hormone receptor (Homo sapiens) (P30968 whole entry, looked up): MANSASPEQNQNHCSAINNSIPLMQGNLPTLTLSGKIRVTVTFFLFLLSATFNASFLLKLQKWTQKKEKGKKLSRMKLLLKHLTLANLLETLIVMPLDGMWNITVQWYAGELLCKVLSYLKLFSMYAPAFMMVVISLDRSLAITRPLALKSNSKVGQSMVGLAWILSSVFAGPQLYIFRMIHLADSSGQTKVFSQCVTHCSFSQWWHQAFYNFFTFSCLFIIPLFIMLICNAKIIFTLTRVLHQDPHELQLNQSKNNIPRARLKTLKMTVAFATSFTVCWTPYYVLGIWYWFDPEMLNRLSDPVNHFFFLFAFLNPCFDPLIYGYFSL

On to `NC(N)=Nc1nc(CSCC/C(N)=N/S(N)(=O)=O)cs1`, for which the Potency result in experiment [1], in experiment [2], in experiment [3], in experiment [4], in experiment [5] and in experiment [6] was “inactive” each time. Also, the Potency result in [7], in [8], in experiment [9], in experiment [10], in experiment [11] and in [12] was “inactive” each time. The Potency entry in experiment [13], in experiment [14] and in experiment [15] was “inactive” throughout.
Turning to `CC1(C)[C@@H](O[C@H]2O[C@H](C(=O)O)[C@@H](O)[C@H](O)[C@H]2O[C@@H]2O[C@H](C(=O)O)[C@@H](O)[C@H](O)[C@H]2O)CC[C@]2(C)[C@H]3C(=O)C=C4[C@@H]5C[C@@](C)(C(=O)O)CC[C@]5(C)CC[C@@]4(C)[C@]3(C)CC[C@@H]12`, the Potency result in experiment [1], in experiment [2], in [3], in [4], in experiment [5] and in experiment [6] was “inactive” in each case. Also, the Potency result in experiment [7], in [8], in [9], in experiment [10], in [11] and in [16] was “inactive” in each case. Moreover, the Potency result in experiment [14] and in experiment [15] was “inactive” throughout.
On to `Nc1ccc2c(O)cc(S(=O)(=O)O)cc2c1`, for which the Potency entry in experiment [1], in [2], in experiment [3], in experiment [4], in [5] and in experiment [6] was “inactive” throughout. For the same compound, the Potency entry in experiment [7], in [8], in experiment [9], in experiment [17], in experiment [18] and in experiment [19] was “inactive” throughout. For the same compound, the Potency entry in experiment [20], in experiment [11], in experiment [12], in [14] and in [15] was “inactive” in each case. Besides, in experiment [10], the Potency was 12.9 µM (active) and 16.2 µM (active).
In the case of `C=C[Si](OCCOC)(OCCOC)OCCOC`, the Potency result in [1], in [2], in experiment [3], in [4], in experiment [5] and in [6] was “inactive” each time. Moreover, the Potency entry in experiment [7], in experiment [8], in experiment [9], in experiment [10], in experiment [17] and in experiment [18] was “inactive” in each case. Besides, the Potency result in [19], in experiment [20], in experiment [11], in experiment [16], in experiment [13] and in [14] was “inactive” in each case. Also, the Potency result in experiment [15] is “inactive”.
Turning to `CCCC(C)=O`, the Potency result in [1], in [2], in experiment [3], in experiment [4], in experiment [5] and in experiment [6] was “inactive” in each case. Also, the Potency entry in experiment [7], in experiment [8], in experiment [9], in [10], in experiment [18] and in experiment [19] was “inactive” in each case. Besides, the Potency entry in experiment [20], in experiment [11], in experiment [12], in experiment [16], in [13] and in experiment [14] was “inactive” throughout. The Potency entry in [15] was “inactive”.
On to `CC(O)C(=O)O` (stereo unspecified), for which the Potency result in experiment [1], in experiment [2], in experiment [3], in experiment [4], in experiment [5] and in experiment [6] was “inactive” throughout. Further, the Potency result in [7], in experiment [8], in experiment [9], in experiment [10], in [11] and in experiment [12] was “inactive” each time. Further, the Potency entry in experiment [16], in [13], in experiment [14] and in [15] was “inactive” each time.
As to `COc1ccccc1O`, the Potency result in [1], in [2], in [3], in experiment [4], in [5] and in [6] was “inactive” in each case. The Potency result in [7], in experiment [8], in [9], in experiment [10], in experiment [17] and in experiment [18] was “inactive” throughout. Besides, the Potency entry in experiment [19], in [20], in experiment [11], in experiment [12], in experiment [16] and in experiment [13] was “inactive” each time. Also, the Potency entry in experiment [14] and in experiment [15] was “inactive” each time.
